Hit rate of the full screen: of about 390,000 compounds, about 17,000 (4.4%) were called active. Where a call stands in place of a potency, no number is given. About 8% were inconclusive and are not listed. Calls come from the whole dose curve; as a rule, active = well fitted inhibition curve with a large enough effect; inconclusive = small, poorly fitted or top-dose-only effect; inactive = no such curve, though single readings can be large or run the other way. For the sample, actives were picked, then their nearest neighbours and some compounds at random.
Potency is the fitted concentration of half-maximal effect.

In this test the target is Lysine-specific demethylase 4A (Homo sapiens) (UniProt O75164). As to the kind of experiment: qHTS Assay for Inhibitors of JMJD2A-Tudor Domain. Note: nearly all actives have a fitted effect of over 50% in size. The following applies: AlphaScreen JMJD2A-Tudor / H3K4me3 peptide binding; series mostly up to 114 µM. On the technique in general: In qHTS, concentration-response curves come from the screen itself.
Sequence of Lysine-specific demethylase 4A (Homo sapiens) (O75164 whole entry, looked up, the tested form may be a part): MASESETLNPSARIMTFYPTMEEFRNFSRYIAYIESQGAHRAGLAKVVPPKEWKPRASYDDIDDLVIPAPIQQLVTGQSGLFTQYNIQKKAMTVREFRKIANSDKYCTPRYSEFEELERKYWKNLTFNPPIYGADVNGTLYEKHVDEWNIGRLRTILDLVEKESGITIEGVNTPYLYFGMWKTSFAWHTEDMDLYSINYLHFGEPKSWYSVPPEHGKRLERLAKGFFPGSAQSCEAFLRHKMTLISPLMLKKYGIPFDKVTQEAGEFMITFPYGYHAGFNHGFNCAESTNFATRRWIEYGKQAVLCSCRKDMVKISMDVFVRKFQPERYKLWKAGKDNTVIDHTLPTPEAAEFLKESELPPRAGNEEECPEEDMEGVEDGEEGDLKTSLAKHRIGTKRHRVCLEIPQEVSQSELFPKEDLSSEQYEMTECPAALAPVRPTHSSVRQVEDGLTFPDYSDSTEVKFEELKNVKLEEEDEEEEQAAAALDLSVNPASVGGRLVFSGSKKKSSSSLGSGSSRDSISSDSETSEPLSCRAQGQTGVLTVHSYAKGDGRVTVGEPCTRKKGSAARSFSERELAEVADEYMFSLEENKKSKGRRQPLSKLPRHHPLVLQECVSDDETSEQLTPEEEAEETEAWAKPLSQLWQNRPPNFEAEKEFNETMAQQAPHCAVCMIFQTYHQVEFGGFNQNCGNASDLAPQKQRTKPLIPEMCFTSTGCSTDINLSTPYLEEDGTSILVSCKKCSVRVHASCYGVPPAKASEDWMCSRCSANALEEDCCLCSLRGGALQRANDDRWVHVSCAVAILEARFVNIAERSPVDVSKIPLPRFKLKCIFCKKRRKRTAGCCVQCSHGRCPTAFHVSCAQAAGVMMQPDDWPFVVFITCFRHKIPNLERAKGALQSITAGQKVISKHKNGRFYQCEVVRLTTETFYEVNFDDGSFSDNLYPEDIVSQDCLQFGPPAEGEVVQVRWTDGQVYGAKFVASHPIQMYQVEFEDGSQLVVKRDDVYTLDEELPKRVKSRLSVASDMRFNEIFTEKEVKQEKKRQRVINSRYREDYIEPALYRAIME
Turning to `CCOc1ccc(N2C(=O)CN(c3cccc4ccccc34)C2=S)cc1`, the Potency result is “inactive”. Regarding `Cc1ccc(N2CCN(C(=O)CCc3c(C)nc4c(c3C)c(=O)n(C)c(=O)n4C)CC2)c(C)c1`, the Potency result was “inactive”. The figure for `COc1ccccc1CN1CCN(C(c2ccccc2)c2ccccc2)CC1` is 50.1 µM (active); for `Cc1ccc(-n2nnnc2CNC(=O)c2ccccc2C)cc1C` it is “inactive”; for `c1ccc(C(=NNc2nc3ccccc3s2)c2ccccn2)cc1` it is 31.6 µM (active). For the compound `Cc1ccc(CN2CCC(CNC(=O)c3cnn(-c4ccccc4Cl)c3C3CCN(C(=O)OC(C)(C)C)CC3)CC2)cc1`, the Potency entry is “inactive”. Consider `CCc1ccc(NC(=O)CN2CCSc3ccc(S(=O)(=O)N4CCCC4)cc32)cc1`, for which the Potency entry was “inactive”. The figure for `CCOC(=O)C1=C(c2ccc(OC)cc2)C(=O)c2ccccc2C1=O` is 39.8 µM (active); for `COc1ccc(CNc2nc(-c3ccc(Cl)cc3)nn2S(=O)(=O)c2ccc(C)cc2)cc1` it is “inactive”; for `N#CN1CCC(NS(=O)(=O)c2cccc(F)c2)C1` (stereo not given) it is “inactive”.

On to `Cc1ccc(CNC(=O)C2(C(F)(F)F)C/C(=C\Cc3ccccc3)CCCO2)o1` (stereo not given), for which the Potency entry is “inactive”. The entry for `Cn1c(=O)n(C)c2cc(C(=O)Nc3ccc(Br)cc3)ccc21` is “inactive”; for `CCOC(=O)c1cccc(NC(=O)c2cc(S(=O)(=O)N3CCCC(C)C3)cn2C)c1` (stereo not given) it is “inactive”; for `O=C(O)CCC(=O)NCc1ccc(C(=O)O)cc1` it is “inactive”. The entry for `Cc1nn(-c2nc(-c3ccccc3)cc(C(F)(F)F)n2)c(C)c1Cl` is “inactive”; for `CN(C)c1nc(Nc2ccc(Cl)c(Cl)c2)nc(N(C)C)n1` it is 14.1 µM (active); for `Cc1ccc(-n2ccc(=O)c(C(=O)O)n2)cc1` it is “inactive”. The entry for `COc1ccc(C(=O)N(Cc2ccccc2)Cc2ccc(OC)c(COc3ccc(NC(C)=O)cc3)c2)c(O)c1` is “inactive”.

As for `CC1CCCCN1Cc1c(O)ccc2c(=O)c(-c3cccc(Cl)c3)c(C(F)(F)F)oc12` (stereo not given), the Potency entry is “inactive”.

Take `CCc1ccc2c(c1)C1(NN=C(c3ccccc3)S1)C(=O)N2` (stereo not given): the Potency is 56.2 µM (active). Consider `O=C(NCc1ccccn1)[C@]1(C(F)(F)F)C[C@H](CCc2ccccc2)CCCO1`, for which the Potency is 39.8 µM (active). The entry for `O=C(NCCCc1ccccc1)c1ccc2c(c1)sc1nc(-c3ccc(F)cc3)cn12` is “inactive”; for `O=C(NC1CCCCC1)c1ccc2c(c1)N(Cc1ccc(Cl)cc1)C(=O)c1ccccc1S2=O` (stereo not given) it is “inactive”.

With `COc1ccc(N(Cc2ccc(N(C)C)cc2)C(=O)c2ccc(S(C)(=O)=O)cc2)cc1`, the Potency was 63.1 µM (active).

In the case of `COc1cc2nc(NCC(C)c3ccccc3)n3nc(-c4ccccc4)nc3c2cc1OC` (stereo not given), the Potency entry was “inactive”. Regarding `COc1ccccc1CNC(=O)c1ccc(CS(=O)(=O)c2ccccc2)o1`, the Potency entry is “inactive”. The entry for `COc1ccc(C(=O)Nc2cccc(C(=O)OCc3cc(=O)n4c5c(sc4n3)CCCC5)c2)cc1` is “inactive”; for `COc1ccc(CN2CCN(C(=O)CCC(=O)Nc3nnc(C(C)C)s3)CC2)cc1F` it is “inactive”; for `Cc1ccc(-n2ncc3c(N4CCC(C(N)=O)CC4)ncnc32)cc1` it is “inactive”. The entry for `O=C(CN1CCN(c2ccc(F)cc2)CC1)Nc1cccc(C(F)(F)F)c1` is “inactive”; for `CC(Oc1ccccc1[N+](=O)[O-])C(=O)N/N=C/c1ccoc1` (stereo not given) it is “inactive”.

With `NNC(=O)CSc1nnc(-c2ccccc2)n1-c1ccccc1`, the Potency result was “inactive”. `CCOC(=O)c1sc2nc(CSCC(=O)OCc3ccc(C(=O)OC)o3)[nH]c(=O)c2c1C`: the Potency result was “inactive”. The entry for `COc1cc(C(=O)N2CCN(C(=O)COc3cccc(C)c3)CC2)cc(OC)c1OC` is “inactive”; for `COC1C(CO)OC(n2cnc3c(=S)nc(N)[nH]c32)C1O` (stereo not given) it is 17.8 µM (active); for `COC1=CC(=O)OC(c2ccc(OC)cc2)C1` (stereo not given) it is “inactive”.

Turning to `O=C(COc1ccccc1Cl)N1CCCCCCC1`, the Potency result was “inactive”. `O=C(CCS(=O)(=O)c1ccc(Br)cc1)NCCc1ccc(Cl)cc1`: the Potency is 63.1 µM (active). The entry for `COc1ccc(C(=O)CSc2nccc(=O)[nH]2)cc1` is “inactive”. The entry for `COc1ccc(Cn2c(C(=O)O)c(CNCc3cccc(OC)c3)c3ccc(C)cc32)cc1` is “inactive”; for `Cc1ccc2c(c1)C(c1ccccc1)N(C(=O)c1ccc(S(=O)(=O)N3CCOCC3)cc1)CC(=O)N2` (stereo not given) it is 50.1 µM (active); for `CCCCc1nn2c(=O)cc(COC(=O)c3ccc(NC(=O)c4ccccc4C)cc3)nc2s1` it is “inactive”. Take `O=C1C(=O)N(CCN2CCOCC2)C(c2cccc(Cl)c2)/C1=C(/O)c1ccc2c(c1)OCO2` (stereo not given): the Potency result is “inactive”. The entry for `COC(=O)c1ccccc1NS(=O)(=O)c1ccc2c(c1)CCCN2C(C)=O` is “inactive”; for `Cc1ccc(-c2ccc(/C=C(\C#N)C(N)=S)o2)c([N+](=O)[O-])c1` it is 14.1 µM (active).

As for `CCOc1c(Br)cc(/C=C2\C(=O)N(CCC#N)N=C2C)cc1OC`, the Potency result is “inactive”.

With `COc1ccc(-c2nc3ccccc3n2CCC(C)C)cc1OC`, the Potency result is “inactive”. The entry for `CCCCN(C)S(=O)(=O)c1ccc(C(=O)Nc2sc3c(c2C(N)=O)CC(C)(C)NC3(C)C)cc1` is “inactive”. The entry for `Cc1cc(C(=O)NNC(=S)NC(C)c2ccccc2)cs1` (stereo not given) is “inactive”.

Turning to `CCOc1ccc(-n2c(SCC(N)=O)nnc2-c2ccco2)cc1`, the Potency was 20 µM (active). The entry for `CCN1CCN(CCCNC(=O)c2cnn(-c3ccc(C)cc3C)c2C2CCN(C(=O)OC(C)(C)C)CC2)CC1` is “inactive”; for `Cc1nc2nc(SCC(=O)NC3CCC(C)CC3)nn2c(C)c1Cc1ccccc1Cl` (stereo not given) it is “inactive”; for `CCOC(=O)c1ccc(NC(=O)c2c(NCc3cccc(OC)c3)sc3c2CCC3)cc1` it is “inactive”. The figure for `CN(C)c1ccc(Nc2c3c4c(cccc4n(C)c2=O)C(=O)c2ccccc2-3)cc1` is 3.55 µM (active); for `CCOc1ccc(C2C(=O)N(C3CCCCC3)CC(=O)N2CCC2=CCCCC2)cc1OC` (stereo not given) it is “inactive”. The entry for `Cc1cc(C)n2nc(C(=O)N3CCN(Cc4ccc5c(c4)OCO5)CC3)nc2n1` is “inactive”; for `CC1CCC(NC(=O)CNC(=O)c2ccc3ccccc3c2)CC1` (stereo not given) it is “inactive”.

With `CSc1ncc(Cl)c(C(=O)Nc2ccc(S(=O)(=O)N3CCCC(C)C3)cc2)n1` (stereo not given), the Potency entry is “inactive”. With `CCN(CC)c1ccc(C2C(C(N)=O)=C(C)Nc3nc(SCc4ccccc4)nn32)cc1` (stereo not given), the Potency entry was “inactive”. `Cc1c(NC(=S)Nc2ccccc2)c(=O)n(-c2ccccc2)n1C`: the Potency entry was “inactive”. The entry for `COc1ccc(NC(=O)Cn2c(=O)n(Cc3ccc(C(=O)NCc4ccccc4Cl)cc3)c(=O)c3ccccc32)cc1` is “inactive”. The entry for `Cc1ccc(NC(=O)C2CCCN2C(=O)OCc2ccccc2)cc1C` (stereo not given) is “inactive”. Turning to `COc1c(Cl)cc(Cl)cc1C(=O)Nc1cccc2cccnc12`, the Potency entry is “inactive”. For `COc1ccc(-c2nc3c4ccccc4n(CC(=O)Nc4ccc(C(C)=O)cc4)c(=O)n3n2)cc1`, the Potency was 8.91 µM (active). On to `O=C(NCCCO)C(=O)Nc1c2c(nn1-c1ccc(F)cc1)CSC2`, for which the Potency result is “inactive”. The entry for `Cc1ccc(-c2cn3c(n2)sc2cc(C(=O)NCCCc4ccccc4)ccc23)cc1` is “inactive”. The entry for `CCC(=O)N1CCc2cc(S(=O)(=O)NC(C(=O)Nc3ccc(C(C)=O)cc3)C(C)C)ccc21` (stereo not given) is “inactive”; for `Cc1ccc(NC(=O)C(=O)NCC(c2cccnc2)N2CCOCC2)cc1` (stereo not given) it is “inactive”.

Consider `CCN(CC)CCC(c1cc(OC)c(OC)c(OC)c1)c1c(OC)cc(OC)c2c(-c3ccccc3)cc(=O)oc12` (stereo not given), for which the Potency result is “inactive”. The entry for `CCOc1ccc(NC(=O)CC2C(=O)N(c3cccc(OC)c3)C(=O)N2C2CCCCC2)cc1` (stereo not given) is “inactive”; for `CC(C)(C)C(=O)OCc1nc(-c2ccc(O)c(O)c2)cs1` it is 3.55 µM (active); for `Cc1ccc2c(c1)C(c1ccccc1)N(C(=O)c1ccc(F)cc1)CC(=O)N2` (stereo not given) it is “inactive”. The entry for `COc1ccc(Cn2c(=O)n(-c3ccccc3C)c(=O)c3c4c(sc32)CN(C(C)=O)CC4)cc1` is “inactive”; for `CCC(=O)N1c2ccccc2CC1C(=O)N1CCN(c2ccccc2F)CC1` (stereo not given) it is “inactive”; for `Cc1ccc(CNC(=O)CSC2=Nc3ccccc3C3=NC(C)C(=O)N23)cc1` (stereo not given) it is “inactive”. The entry for `O=C1CCCc2cc(S(=O)(=O)N3CCCC(C(=O)NCc4ccccc4)C3)ccc2N1` (stereo not given) is “inactive”; for `C/C=C/c1ccc(OCCOc2ccc(C=O)cc2OC)c(OC)c1` it is “inactive”. As for `CCCCCn1c(=O)[nH]c2cc(C(=O)Nc3cc(C)cc(C)c3)ccc2c1=O`, the Potency entry was “inactive”. The entry for `Cc1nnc(SCC(=O)NCc2ccccc2Cl)c2nn(-c3ccccc3)c(C)c12` is “inactive”; for `CCc1cccc(OC2OC(CO)C(O)C(O)C2NC(C)=O)c1` (stereo not given) it is “inactive”; for `CCOc1ccc(NC(=O)CCc2c(C)nn(-c3ccc(N4CCCC4)nn3)c2C)cc1` it is “inactive”. The entry for `O=C(NC(c1ccco1)c1cc(Cl)c2cccnc2c1O)c1ccccc1` (stereo not given) is “inactive”. The entry for `O=C(Nc1nnc(S(=O)(=O)N2CCCCCC2)s1)c1cccc(Br)c1` is “inactive”; for `CCn1c(COc2c(C)cccc2C)nnc1SCc1nc2ccccc2c(=O)[nH]1` it is “inactive”. On to `Cc1cc(NC(=O)CSc2nnc(-c3ccco3)n2N)no1`, for which the Potency result is “inactive”. The entry for `O=C(c1ccc(Cl)cc1)c1ccc(OCC(O)CN2CCCCC2)cc1` (stereo not given) is “inactive”. The entry for `CCOC(=O)c1cccc(NC(=O)C(Cc2ccccc2)NS(=O)(=O)c2cccc3nsnc23)c1` (stereo not given) is “inactive”. The figure for `Cc1ccc(-n2c(C)cc(C(=O)CN3C(=O)C(=O)N(C4CCCC4)C3=O)c2C)cc1` is 31.6 µM (active); for `Cc1c(C)n2c(SCC(=O)N3CCCC3)nnc2[nH]c1=O` it is “inactive”.

For the compound `Cc1cc(C)cc(OC(C)C(=O)Nc2nc3c(s2)CCCC3)c1` (stereo not given), the Potency entry is “inactive”. In the case of `Cc1ccc(-n2nc(CO)c(C(=O)NCCc3ccccc3)n2)cc1`, the Potency result was “inactive”. The entry for `NCC(=O)c1cccc2ccc[n+]([O-])c12` is “inactive”. The entry for `CCOC(=O)C1CCCN(S(=O)(=O)c2cc(-c3cc(C)no3)ccc2OC)C1` (stereo not given) is “inactive”. For `COc1cc(O)c2c(=O)c3c(O)c(O)ccc3oc2c1OC`, the Potency was 89.1 µM (active).

With `CNC(=O)NC(=O)CSc1nnc(-c2ccc(F)cc2)n1CC1CCCO1` (stereo not given), the Potency entry is “inactive”. The figure for `CC(C)n1cnc2c(NCc3ccccc3)cc(OCC3CCN(C)CC3)cc21` is 39.8 µM (active). On to `O=C(c1ccco1)n1nc(-c2ccc(Cl)cc2)nc1NCc1ccccc1`, for which the Potency entry was “inactive”. The entry for `CCCCC(CC)CNC(=O)C1CCN(S(=O)(=O)c2cccc3nsnc23)CC1` (stereo not given) is “inactive”; for `CC1=C(C(=O)Nc2ccccc2)C(c2ccc(C)cc2)n2nc(SCc3ccccc3C)nc2N1` (stereo not given) it is “inactive”.

As for `COc1cc(OC)c2ccc(=O)oc2c1C(CCN1CCN(c2ccccc2)CC1)c1ccc2c(c1)OCO2` (stereo not given), the Potency was 17.8 µM (active).
